Where “and” joins values, the source holds several entries; their conditions need not be identical. Equal values may be shown once. The panel holds about 83,000 compounds, 20% with a hit somewhere; the sample as a whole holds those more often.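 A percent growth of 40 corresponds to 60% growth inhibition; 0 means no net growth; -100 means all cells died. Active threshold: below 10.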 Calls of active or inactive are those of the source.
What follows are compounds tested on MDA-MB-468 breast (assay: NCI-60 one-dose screen, 48 h (100 = growth as untreated, 0 = no growth, -100 = all killed)). Conditions: 10 µM unless noted.

Compound	growth
Cc1nn(-c2ccc(Br)cc2)c2nc(CCl)[nH]c(=O)c12	94% (inactive)
FC(F)(F)c1cc(CNc2ncc(Br)c(Cl)n2)cc(C(F)(F)F)c1	93.2% (inactive)
COC(=O)c1c2c(n3ccccc13)C(=O)c1ccccc1C2=O	95.7% (inactive)
COC(=O)c1ccc2c(c1)[n+](=O)c(C(C)=O)c(C(F)(F)F)n2[O-]	-83.7% (active)
Cc1nn(CC(=O)O)c2c1C(=O)CC(C)(C)C2	106% (inactive)
O=C(O)CC1Sc2ccccc2NC1=O (stereo not given)	163% (inactive)
O=C(Nc1cccc(Cl)c1)OCC(COC(=O)Nc1cccc(Cl)c1)(COC(=O)Nc1cccc(Cl)c1)[N+](=O)[O-]	16.5% (inactive)
CC(C)(C)CC(C)(C)Nc1c(-c2c(O)c3ccccc3oc2=O)nc2c(Cl)cc(C(F)(F)F)cn12	92.2% (inactive)
CN(C)CCCN1c2ccccc2Sc2ccc(C(F)(F)F)cc21	-76.9% (active)
CC1=CCC(OC(=O)C(C)(O)CCC(O)(C(=O)OC2(C)C=CC(O)(C(C)C)CC2)C(C)C)(C(C)C)CC1 (stereo not given)	107% (inactive)
CC(C)(CCCN=C(N)Nc1ccc(Cl)cc1)c1ccc(F)cc1	16.1% (inactive)
NNC(=O)CNC(=O)Nc1n[nH]c(=S)s1	111% (inactive)
CNCc1cccc2c1OCCOCCN(C)C(=O)CN(C)S(=O)(=O)c1ccc(cc1)-c1cnc(N)c(n1)C(=O)N2	-49.3% (active)
COc1ccc(/C=C(\C#N)c2cc(OC)c(OC)c(OC)c2)cc1	-10.8% (active)
O=C(/C=C/c1cccc(Cl)c1)c1ccccc1	82.8% (inactive) and 74.6% (inactive)

Source: PubChem BioAssay (NCI)
